In all, about 290,000 compounds went through this assay and about 27,000 (9.3%) were called active. This is one part of a sample in which actives are shown more often than they occur. A number with no mark means an inactive call. No stated cut-off is given here; in the data, active means inhibition mostly above about 28% (no sharp cut-off); inactive means mostly below about 43%.
Assay: A qHTS for Small Molecule Inhibitors of Shiga Toxin; on inhibition: 0% is about no effect
Conditions: Vero cells, Shiga toxin protein synthesis inhibition reporter; at 38.7 µM, hits give high values

SMILES	inhibition
CCCCN(CCCC)CCCNC(=O)CN1C(=O)COc2ccc(S(=O)(=O)N3CCC(C)CC3)cc21	-6.42%
Cc1c(NC(=S)NCc2ccc(F)cc2)cccc1[N+](=O)[O-]	-13.6%
CN(CCO)c1ccc(/C=N/Nc2nncc3ccccc23)cc1	41.9% (active)
COc1ccc(CNC(=O)c2ccc(Br)s2)cc1OC	31.8%
Cc1cc2c(c(=O)n1Cc1ccccc1)C1O[C@](CCCCN3C(=O)c4ccccc4C3=O)(Cc3ccccc31)O2	inactive
COCCN(C(=O)C(C)C)c1nnc(-c2ccc(C(C)(C)C)cc2)s1	24.3%
COc1cc(Br)c(-c2sc(Nc3ccccc3)n[n+]2-c2ccccc2)cc1OC	-9.06%
O=C(CCl)Nc1ccc(Sc2ccc(NC(=O)CCl)cc2)cc1	16%
O=C(O)c1ccccc1C(=O)Nc1nc(-c2ccccc2)cs1	-11.1%
Cc1cc(NC(=O)Nc2ccc(Cl)cc2)n(-c2ccccc2)n1	15.7%
CC(C)[C@@H](C(=O)O)N(Cc1cccc(CN([C@H](C(=O)O)C(C)C)S(C)(=O)=O)c1)S(C)(=O)=O	-4.11%
Cc1ccc(NC(=O)Cn2nc(C)c3ccccc3c2=O)c(C)c1	10.2%
CCCc1nnc(NC(=O)CCC(=O)NC2CC2)s1	-4.93%
O=C(Nc1nc2ccc([N+](=O)[O-])cc2s1)c1ccc(S(=O)(=O)N2CCCc3ccccc32)cc1	-9.77%
Cc1ccc(NC(=S)NC2CCCC2)cc1	85% (active)
CC(C)(C)n1nnnc1C(c1ccccc1F)N1CCN(C(=O)c2ccco2)CC1 (stereo unspecified)	2.73%
CC(=O)c1ccc(N2CCN(CC(O)c3ccccc3)CC2)cc1 (stereo unspecified)	26.5%
CNC(=S)N/N=C1\C2CN3CCN(C2)CC1(c1ccccc1)C3	14%
Cc1cc(=O)n2[nH]c(-c3sccc3-n3c(C)ccc3C)cc2n1	34.4%
COc1cccc(C(=O)Nc2nnc(S(=O)(=O)N3CCOCC3)s2)c1	7.84%
COc1nc(-c2ccc(Cl)cc2)ccc1-c1noc(-c2cccs2)n1	-10.5%
CN1CCNC(=O)C1CC(=O)NCCC1=CCCCC1 (stereo unspecified)	-5.56%
O=C(COC(=O)Cn1cnc2ccccc21)Nc1cccc2c1C(=O)c1ccccc1C2=O	-13.5%
CC(=O)Oc1ccc(C(=O)Nc2nccs2)cc1	45.7% (active)

SMILES	inhibition
CCc1ccc(CNC(=O)C2CC(=O)N(CCc3ccc(C)cc3)C2)cc1 (stereo unspecified)	-9.66%
CC(C)C(=O)OCC(=O)Nc1ccc2c(c1)CCC2	14.2%
COC(=O)Cn1cc(C(=O)c2cccs2)c2ccccc21	2.14%
Cn1c(CN2CCOCC2)nc2cc(NC(=O)c3ccc(Cl)cc3)ccc21	69.5% (active)
Cc1ccc(/C=N/NC(=O)CSc2ccccn2)o1	17.6%
O=C1CCc2cc(S(=O)(=O)N3CCC(C(=O)NCc4ccccc4Cl)CC3)ccc2N1	-4.83%
Cc1ccc(S(=O)(=O)NCCC(=O)Nc2cccc(S(N)(=O)=O)c2)cc1C	3.14%
COc1ccc(CCNC(=O)CN(C)S(=O)(=O)c2ccc3nc(C)sc3c2)cc1OC	16.5%
O=C(O)c1ccccc1CSc1nc2ccccc2s1	70.7% (active)
COc1cccc(NC(=O)CCc2nnc3ccc(N4CCC(C)CC4)nn23)c1	2.02%
Cc1nc(N)nc(SCc2ccc([N+](=O)[O-])cc2)c1N	-4.97%
COc1ccc(OCc2cccc(C(=O)N3CCCC3)c2)cc1	147% (active)
O=C(N/N=C/c1cc2c(cc1Br)OCO2)C1COc2ccccc2O1 (stereo unspecified)	77.9% (active)
Cc1ccc(-n2c(Cc3cccs3)nnc2SCC(=O)OC(C)C)cc1	8.05%
Cc1ccc2nc(SCc3cn4c(C)cc(C)nc4n3)[nH]c2c1	-3.11%
CCC(C)NC(=O)c1ccc(N2CCC3(CC2)OCCO3)c([N+](=O)[O-])c1 (stereo unspecified)	50.1% (active)
CCN(CC(=O)NCCCN1CCOCC1)S(=O)(=O)c1cc(Cl)ccc1Cl	10.6%
Cn1c(CSCC(=O)Nc2ccccc2)nnc1SCc1ccccc1	18.4%
COc1ccc(-c2nnc(NC(=O)CS(=O)(=O)c3ccc(Cl)cc3)o2)c(OC)c1	3.54%
O=C(O)c1ccc(/C=C2/SC(=S)N(c3cccc(C(F)(F)F)c3)C2=O)cc1	-0.926%
O=C(Nc1ccccc1-c1ccccc1)c1cccs1	-12.5%
O=C(CCCOc1ccc(Cl)cc1Cl)NNC(=O)C1CCC1	27.9%
CC1(C)Cc2c(sc(NC(=O)C(=O)N3CCOCC3)c2C#N)CO1	-10.6%
CCC(C)(C)n1nnnc1C(c1ccc(OC)c(OC)c1)N1CCN(C(=O)c2ccco2)CC1 (stereo unspecified)	-11.9%

SMILES	inhibition
Cc1cccc(NS(=O)(=O)c2ccc([N+](=O)[O-])cc2)n1	12.1%
O=C(NC1CCCC1)C(c1ccc(Cl)cc1)N(C(=O)c1csnn1)C1CC1 (stereo unspecified)	2.36%
O=C(c1ccc(CSc2ccccc2)cc1)N1CCCCCC1	17.6% (active)
NC(=NC(=O)c1ccccc1)N1CCOCC1	-9.05%
CC[C@]1(c2ccccc2OC)C(=O)N(C(=O)OC)N1C(=O)OC	35.6% (active)
O=C(NCc1ccco1)/C(=C/c1ccco1)NC(=O)c1ccccc1	-2.21%
O=C(Nc1ccccc1Cl)c1ccc2nsnc2c1	102% (active)
COc1cccc(NCCC(=O)c2cccc([N+](=O)[O-])c2)c1	67.3% (active)
Cc1ccc2c(c1)N(C(=O)CCC(=O)NCc1cccnc1)CCO2	3.18%
Cc1ccc(/C=N/NC(=O)CSc2nc3ccccc3o2)cc1	83.9% (active)
COc1ccc(C(=O)NC(C)c2nccs2)cc1OC1CCN(C(C)C)CC1 (stereo unspecified)	-1.47%
CCOc1ccccc1CN1CCN(C2CCC2)CC1CCO (stereo unspecified)	-4.75%
O=C1/C(=C/c2cccs2)CCC1C1CCCC1 (stereo unspecified)	136% (active)
COCCNC(=O)COc1ccccc1C	-1.68%
Cc1ccc2nc(SCC(=O)NC3CCCC3)[nH]c2c1	-2.14%
O=C(CNC(=O)c1cc2c(s1)CCC2)Nc1ccccc1Br	61.2% (active)
COC(C(=O)Nc1ccc(C(C)=O)cc1)c1ccccc1 (stereo unspecified)	10.3%
Cc1nn(C)c(Cl)c1CN1CCC(Oc2ccc(C(=O)N3CCCC3)cc2)CC1	-30.4%
CCCC(=O)N(CCN1CCOCC1)c1nc2ccc(OCC)cc2s1	1.4%
S=C(Nc1ccc(Br)cc1Cl)N1CCC2(CC1)OCCO2	76.2% (active)
O=C(O)c1ccc(COCC(F)(F)F)cc1	8.49%
Nc1c(Cl)cc(-c2csc(N3CCCC3c3nc4cc(Cl)c(Cl)cc4n3CCOCCO)n2)cc1Cl (stereo unspecified)	-18%
COc1ccc(OC)c(Nc2nc(-c3ccc(O)c(O)c3)cs2)c1	7.27%
CCC(O)CNc1nc(-n2nc(C)cc2C)nc2sc3c(c12)CC(C)(C)OC3 (stereo unspecified)	-11.2%

SMILES	inhibition
O=C1CCCCN1CCCC(=O)N1CCCC(Nc2ccc(F)cc2)C1 (stereo unspecified)	7.4%
COc1cc(NC(=O)C2CC(c3ccccc3O)=NO2)c(OC)cc1Cl (stereo unspecified)	-12.3%
Cc1cccc(N2C(=O)C3C(c4ccccc4)OC4(C(=O)c5ccccc5C4=O)C3C2=O)c1 (stereo unspecified)	-11.8%
COc1ccc(-c2n[nH]c(C)c2-c2ccccc2OC)c(O)c1	13.4%
COc1ccc(CNc2cc(C)cc(C)c2)cc1OC	-14.7%
CN1C(=O)c2ccc(C(=O)Nc3ccc(Br)cn3)cc2C1=O	-3.25%
CC(=O)Nc1ccc(-c2cn3cccnc3n2)cc1	52.4% (active)
Cc1ccc(-c2nc3ccccc3[nH]2)cc1NC(=O)c1sc2ccccc2c1Cl	-6.19%
COc1ccccc1OCCNC(=O)CCNC(=O)c1ccccc1Cl	5.05%
Cc1ccc(/C=C2/SC(=S)N(CCC(=O)NCCCN3CCOCC3)C2=O)cc1	21.5%
CCCc1ccc(OCC(O)CN2CCN(CCO)CC2)cc1 (stereo unspecified)	-3.37%
CC(NC(=O)c1ccccc1C(=O)O)c1ccc(-n2ccnc2)cc1 (stereo unspecified)	14.3%
Cc1ccnc(N2C(=O)c3ccccc3C2Nc2ccc3c(c2)OCCO3)c1 (stereo unspecified)	162% (active)
CC(=O)Cn1cnc2c(cnn2-c2ccccc2)c1=O	34.2% (active)
O=C(OCC(=O)c1c[nH]c2ccccc12)c1cccc(O)c1	69.8% (active)
CCc1ccc(NC(=O)Cn2nnc(C(=O)NCc3ccc(OC)cc3)c2N)cc1	6.32%
CC1CN(C(=S)SCC(=O)c2ccccc2)CC(C)O1 (stereo unspecified)	94.2% (active)
O=C(Nc1ccc2c(c1)OCCO2)C(c1ccc(F)cc1)N1CCCCC1 (stereo unspecified)	5.25%
O=C(NCC1CC1)C1(C(F)(F)F)C/C(=C\CCO)CCCO1 (stereo unspecified)	2.98%
COC(=O)Nc1ccc(S(=O)(=O)Nc2cc(OC)nc(OC)n2)cc1	-3.18%
CC1C(=O)Nc2ccccc2N1C(=O)c1ccc(F)cc1F (stereo unspecified)	26.5%
O=C(CSc1ccc(-c2ccccc2)nn1)NCC1CCCO1 (stereo unspecified)	20.8%
COCCn1c(SCC(=O)N2CCCCCC2)nc2c(c1=O)SCC2	-16.9%
NC(=O)C1=C[C@H](c2csc3ccccc23)C[C@H](OCc2ccc(CO)cc2)O1	24%
